# “And” between values parts separate entries of the source, which are not always exact repeats. Equal entries are not always repeated. Records with an inconclusive call do not appear. Values without a mark were called inactive. Calls follow the shape of the dose curve; as a rule, active = well fitted activation curve with a large enough effect in the signal ratio (not every such curve was filed as active); inconclusive = small, poorly fitted or top-dose-only effect, or a change in a side signal; inactive = flat fitted curve, though single readings scatter; the % refers to the signal ratio.
# Experiment: qHTS assay for small molecule activators of the p53 signaling pathway (AID 651743); also: series mostly up to about 92 µM; % of control where 0% means no effect
# Details: HCT-116 p53RE-bla, beta-lactamase FRET ratio, 16 h; activation: hits give high values
# In short: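 A beta-lactamase reporter under p53 response element control, stably carried by HCT-116 cells, reported pathway activation. Test compounds were applied for 16 hours at 37 C, and fluorescence was measured 2 hours after adding the B/G FRET substrate.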
row,Compound,activation
1,O=C(O)COc1ccc(Cl)cc1Cl,-2.21% [middle of 4 runs]
2,ClC1=C(Cl)C2(Cl)C3C4C=CC(C4)C3C1(Cl)C2(Cl)Cl (configuration not stated),0.0105%
3,O=S1OCC2C(CO1)C1(Cl)C(Cl)=C(Cl)C2(Cl)C1(Cl)Cl (configuration not stated),-4.01%
4,c1ccc(N=Nc2ccccc2)cc1,-2.32% and -5.83%
5,CCOCN(C(=O)CCl)c1c(C)cccc1CC,-6.37% and -3.12%
6,CNC(=O)O/N=C/C(C)(C)SC,-1.27% and -5.37% and -5.16%
7,CCNc1nc(Cl)nc(NC(C)C)n1,-2.86% and -1.26%
8,ClC1=C(Cl)C2(Cl)C3C(Cl)C=CC3C1(Cl)C2(Cl)Cl (configuration not stated),1.8%
9,ClC(Cl)=C(c1ccc(Cl)cc1)c1ccc(Cl)cc1,-3.15% and -5.84% and 6.09%
10,C/C=C/c1ccc2c(c1)OCO2,-2.48%
11,C=CCc1ccc2c(c1)OCO2,-1.35%
12,COP(=S)(OC)Oc1ccc([N+](=O)[O-])cc1,0.285% and 1.15%
